Inconclusive results are not listed. A call without a number means that no potency is given here. Calls of active or inactive are those of the source. Calls follow the shape of the dose curve; as a rule, active = well fitted curve in the direction sought with a large enough effect; inconclusive = small, poorly fitted or top-dose-only effect, or another doubt; inactive = no such curve, though single readings can be large; an effect the other way counts as inactive or inconclusive.

Assay [1] addresses Aldehyde dehydrogenase, mitochondrial (Homo sapiens) (UniProt P05091). Kind of assay: qHTS for Inhibitors of the Aldehyde Dehydrogenase Family (ALDH2) Primary screen (AID 2061308; also: nearly all actives have a fitted effect of over 55% in size). (Quantitative high-throughput screening tests each substance at several concentrations.)
Assay [2] has as its target Retinaldehyde dehydrogenase 3 (Homo sapiens) (UniProt P47895). Kind of assay: qHTS for Inhibitors of the Aldehyde Dehydrogenase Family (ALDH1A3) Primary screen (AID 2061315).

Consider `COc1cccc(CNc2ccc(S(=O)(=O)Nc3nccs3)cc2)c1O`, for which the Potency entry in assay [1] and in assay [2] was “inactive” in each case.

Turning to `Cc1ccc(NS(=O)(=O)c2ccc3c(ccn3C)c2)cc1C`, the Potency result in assay [1] and in assay [2] was “inactive” in each case.

Regarding `O=S(=O)(c1ccc2c(c1)OCCO2)N1CCN(S(=O)(=O)c2ccccn2)CC1`, the Potency result in assay [1] and in assay [2] was “inactive” in each case.

For the compound `O=C(Nc1ccc(Cl)c(Cl)c1)Nc1ccnc(-c2ccncc2)n1`, the Potency result in assay [1] and in assay [2] was “inactive” each time.

For `Cc1ccc(-c2cc(C(=O)Nc3ccccc3C)c3ccccc3n2)cc1C`, the Potency entry in assay [1] and in assay [2] was “inactive” throughout.

As to `CCn1cnc2c(Nc3ccc(CCC(=O)N=C(N)N)cc3)nc(C#N)nc21`, the Potency entry in assay [1] and in assay [2] was “inactive” in each case.

As to `CC(=O)Nc1sc2c(c1-c1nc3ccccc3s1)CCNC2`, the Potency entry in assay [1] and in assay [2] was “inactive” each time.

Turning to `Cc1cc(C)nc(NC(=S)N2CCN(Cc3c(F)cccc3Cl)CC2)c1`, the Potency entry in assay [1] and in assay [2] was “inactive” each time.

`Cc1ccc(S(=O)(=O)Nc2cncc(C(=O)Nc3nc(-c4ccccc4)cs3)c2)cc1`: the Potency entry in assay [1] and in assay [2] was “inactive” in each case.

With `N#Cc1cc(NC(=O)Nc2nnc(-c3ccncc3)s2)ccc1F`, the Potency result in assay [1] and in assay [2] was “inactive” each time.

Consider `Cc1ccc(-c2ccc(=O)n(CC(=O)NCc3ncc[nH]3)n2)cc1`, for which the Potency result in assay [1] and in assay [2] was “inactive” each time.

In the case of `Cc1cc(/C=C2/C(=O)Nc3ccccc32)cc(C)c1O`, the Potency result in assay [1] and in assay [2] was “inactive” throughout.

On to `N#Cc1nc(Nc2cc(F)cc(F)c2)nc(Nc2cc(F)cc(F)c2)n1`, for which the Potency result in assay [1] and in assay [2] was “inactive” throughout.

Regarding `O=C(O)c1ccc(S(=O)(=O)N[C@H](Cc2ccc([N+](=O)[O-])cc2)C(=O)O)cc1`, the Potency result in assay [1] and in assay [2] was “inactive” each time.

`CCC(Nc1ncnc2ccc(-c3c(C)noc3C)cc12)c1ccccc1` (stereo not given): the Potency entry in assay [1] and in assay [2] was “inactive” in each case.

For the origin of these results see PubChem BioAssay (NCATS).
